Screening results: PubChem, National Center for Advancing Translational Sciences (NCATS)
BAZ2B inh: qHTS Assay for Inhibitors of BAZ2B; 360,000 compounds, 4.4% hits; AlphaScreen BAZ2B-H3K14Ac peptide displacement; Bromodomain adjacent to zinc finger domain protein 2B (Homo sapiens), Q9UIF8; Potency, µM (top dose mostly 114 µM), without a hit: at the highest dose activity change, negative = inhibition, usual class: inhibitors; also: % is scaled to controls: 0 for no effect and ±100 for the full control effect; nearly all actives have a fitted effect of over 60% in size
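AlphaScreen displacement of biotin-H3(5-23)K14Ac peptide (50 nM final) from BAZ2B (50 nM final) in PBS pH 7.4, 0.01% Tween-20; complex preformed 30 min RT, then compounds (top 110 uM) 30 min RT, beads 20 min dark.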
HP1b binding inh: HTS for Inhibitors of HP1-beta Chromodomain Interactions with Methylated Histone Tails | AlphaScreen HP1-beta / biotin-H3K9me3 peptide binding | Potency, µM (titrated, usually from 114 µM), for inactives: at the highest dose activity change, negative = inhibition, hits mostly inhibitors | 390,000 compounds, 0.56% hits | AID 540317, 2011; also: nearly all actives have a fitted effect of over 70% in size
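AlphaScreen: HP1-beta (50 nM) preformed 30 min with biotin-H3(1-18)K9me3 peptide (50 nM) in PBS pH 7.4, 0.01% Tween-20. Compound added for 30 min at RT, then streptavidin donor/nickel chelate acceptor beads (10 ug/mL) for 30 min.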
VDR inhibitor: Inhibitors of the vitamin D receptor (VDR): qHTS | Vitamin D3 receptor (Homo sapiens), P11473 | VDR-SRC2-3 peptide fluorescence polarization, 2 h | Potency, µM, for the others: max response, negative = inhibition, most hits filed as inhibitors | 400,000 compounds, 0.93% hits; also: % is scaled to controls: 0 for no effect and ±100 for the full control effect
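Two reagent solutions held at 4 deg C in the dark were dispensed, compounds pinned at 23 nl, and the mixture incubated 2 h at room temperature. Read-out: fluorescence polarization of VDR–SRC2-3 peptide binding.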
G9a block: qHTS Assay for Inhibitors of Histone Lysine Methyltransferase G9a; G9a H3K9 monomethylation, AlphaScreen, 2 h; Potency, µM (series often up to 102 µM), inactives show at the highest dose activity, negative = inhibition, usual class: inhibitors; 350,000 compounds, 8.8% hits; also: % is scaled to controls: 0 for no effect and ±100 for the full control effect; nearly all actives have a fitted effect of over 75% in size
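Methyltransferase reactions run at room temperature for 2 h (20 nM enzyme, 500 nM biotin-H3K9 peptide, 20 uM SAM) after a 15 min compound preincubation; product detected by AlphaScreen beads and anti-H3K9me1 antibody.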
JMJD2A Tudor inh: qHTS Assay for Inhibitors of JMJD2A-Tudor Domain; Lysine-specific demethylase 4A (Homo sapiens), O75164; AlphaScreen JMJD2A-Tudor / H3K4me3 peptide binding; Potency, µM (doses to about 114 µM), for inactives: at the highest dose activity change, negative = inhibition, usual class: inhibitors; 390,000 compounds, 4.4% hits; also: % is scaled to controls: 0 for no effect and ±100 for the full control effect; nearly all actives have a fitted effect of over 50% in size
PLK1 PBD block: qHTS for Inhibitors of PLK1-PDB (polo-like kinase 1 - polo-box domain): Primary Screen | Plk1 PBD binding of FITC phosphopeptide, fluorescence polarization | Serine/threonine-protein kinase PLK1 (Homo sapiens), P53350 | Potency, µM, inactives show max response, negative = inhibition, hits mostly inhibitors | 360,000 compounds, 2.8% hits; also: series mostly up to about 57 µM; % is scaled to controls: 0 for no effect and ±100 for the full control effect; nearly all actives have a fitted effect of over 65% in size
Target sequence (P53350 whole entry, looked up, the tested form may be a part): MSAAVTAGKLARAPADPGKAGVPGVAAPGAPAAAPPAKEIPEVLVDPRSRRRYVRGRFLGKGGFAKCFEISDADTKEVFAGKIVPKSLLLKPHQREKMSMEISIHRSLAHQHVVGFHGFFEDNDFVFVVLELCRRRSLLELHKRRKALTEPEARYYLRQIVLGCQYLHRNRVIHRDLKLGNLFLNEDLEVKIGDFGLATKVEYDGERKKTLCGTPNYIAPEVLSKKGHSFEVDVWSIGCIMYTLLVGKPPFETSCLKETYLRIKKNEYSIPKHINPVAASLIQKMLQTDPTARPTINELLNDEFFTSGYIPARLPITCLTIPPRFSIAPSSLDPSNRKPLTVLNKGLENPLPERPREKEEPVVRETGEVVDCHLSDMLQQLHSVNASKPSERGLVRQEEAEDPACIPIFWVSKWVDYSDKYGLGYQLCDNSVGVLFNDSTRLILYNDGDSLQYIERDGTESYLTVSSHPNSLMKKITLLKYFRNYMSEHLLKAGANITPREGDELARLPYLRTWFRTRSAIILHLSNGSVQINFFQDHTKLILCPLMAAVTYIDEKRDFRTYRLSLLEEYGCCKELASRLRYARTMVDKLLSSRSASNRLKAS
An asterisk follows results filed as active; [ ] = remark or other dose. In the library only some 11% were active in any assay of this set; here they are far more common. Calls follow the shape of the dose curve; as a rule, active = well fitted curve in the direction sought with a large enough effect; inconclusive = small, poorly fitted or top-dose-only effect, or another doubt; inactive = no such curve, though single readings can be large; an effect the other way counts as inactive or inconclusive. Potency is read from the fitted curve at half-maximal effect.

`CN(C)S(=O)(=O)c1ccc(/C(O)=C2/C(=O)C(=O)N(Cc3cccnc3)C2c2ccncc2)cc1` (configuration not stated) gave BAZ2B inh -4%, HP1b binding inh 20%, VDR inhibitor 22%, G9a block 16µM*, JMJD2A Tudor inh -23% and PLK1 PBD block -10%.
Screening CCCCn1c(SCC(=O)NCc2ccc(C)cc2)nc2c(sc3ccccc32)c1=O returned BAZ2B inh 5%, HP1b binding inh 29%, VDR inhibitor 0%, G9a block -1%[59 µM] and JMJD2A Tudor inh inconclusive.
Screening Cc1nc2cc(NC(=O)Nc3ccc(N4CCOCC4)cc3)ccc2n1C returned BAZ2B inh -22%, HP1b binding inh 18%, VDR inhibitor 17%, G9a block 8.9µM*, JMJD2A Tudor inh -19% and PLK1 PBD block -2%.
Screening COc1ccc(NS(=O)(=O)c2ccc(N3CCCC3)c(NC(=S)Nc3cccc(C)c3C)c2)cc1 returned BAZ2B inh inconclusive, HP1b binding inh inconclusive, VDR inhibitor inconclusive, G9a block 1.3µM*, JMJD2A Tudor inh 56µM* and PLK1 PBD block 3.8µM*.
`Cc1ccc(S(=O)(=O)N/N=C/c2cccn2-c2ccc(Cl)cc2)cc1` gave BAZ2B inh -2%, HP1b binding inh inconclusive, VDR inhibitor 9%, G9a block 110%[59 µM], JMJD2A Tudor inh 56µM* and PLK1 PBD block -3%.
`COc1ccc2[nH]cc(CCNc3ccnc(-c4ccccc4Cl)n3)c2c1` gave VDR inhibitor -19% and G9a block 1%[0.501 µM].
Screening CC1CCCN(C(=O)COC(=O)CNC(=O)c2ccc(Br)cc2)C1 (configuration not stated) returned BAZ2B inh 0%, HP1b binding inh 16%, VDR inhibitor -11%, G9a block 4%[59 µM], JMJD2A Tudor inh -1% and PLK1 PBD block 0%.
Screening COc1ccc(/C=C(\C#N)c2nc(-c3cc4c(ccc5ccccc54)oc3=O)cs2)cc1O returned BAZ2B inh -1%, HP1b binding inh 13%, VDR inhibitor 7%, G9a block 2%[59 µM] and JMJD2A Tudor inh -17%.
`CC(=O)Nc1ccc(/C=N/NS(=O)(=O)c2cc(C)ccc2C)cc1` gave BAZ2B inh -37%, HP1b binding inh 36%, VDR inhibitor 24%, G9a block 50µM*, JMJD2A Tudor inh -4% and PLK1 PBD block 1%.
For CCN(c1ccccc1)S(=O)(=O)c1ccc(OC)c(NC(=O)CN2C(=O)NC(C)(C)C2=O)c1 the results were BAZ2B inh 1%, HP1b binding inh 31%, VDR inhibitor -14%, G9a block 10%[12.7 µM], JMJD2A Tudor inh -5% and PLK1 PBD block 2%.
C#CCOCCOCCOCCNc1nc(N2CCN(C(=O)CCCCCCCCCCNC(=O)[C@H](CO)n3cc(CCCSC)nn3)CC2)nc(N2CCN(C(=O)CCCCCCCCCCNC(=O)[C@H](CCCCN)n3cc(CCO)nn3)CC2)n1 was read as HP1b binding inh inconclusive, VDR inhibitor 22%, JMJD2A Tudor inh 56µM* and PLK1 PBD block -21%.
For CCN(c1ccccc1)S(=O)(=O)c1ccc(OC)c(NC(=O)CNCCc2ccccc2)c1 the results were BAZ2B inh 32µM*, HP1b binding inh 50µM*, VDR inhibitor 15%, G9a block inconclusive, JMJD2A Tudor inh 0.89µM* and PLK1 PBD block -15%.
Screening CCOc1ccccc1-n1c(SCC(=O)N2CCOCC2)nnc1-c1ccccn1 returned BAZ2B inh -34%, HP1b binding inh 23%, VDR inhibitor 10%, G9a block 14%[59 µM], JMJD2A Tudor inh 0% and PLK1 PBD block 0%.
`COc1ccc(NS(=O)(=O)c2cccc(-c3nnc(-c4ccccc4)o3)c2)cc1` gave BAZ2B inh 6%, HP1b binding inh 17%, VDR inhibitor 11%, G9a block -17%[59 µM], JMJD2A Tudor inh -8% and PLK1 PBD block -2%.
For O=C(Cn1cc(S(=O)(=O)N2CCCC2)c(S(=O)(=O)N2CCCC2)c1)Nc1cccc(F)c1 the results were BAZ2B inh 11%[57.1 µM], HP1b binding inh 3%, VDR inhibitor 9%, G9a block -12%[59 µM] and JMJD2A Tudor inh -10%.
